According to the supplement of paper PMC8728848:
This excerpt belongs to a sample that is enriched for the strongest signals.

Tests used:
Assay in all cases: glycan array binding signal (z-score within array); higher = stronger binding
Details in all cases: glycan notation: IUPAC condensed, linker removed
[1] = biological target: GalNAc(b1-4)GlcNAc(b1-3)GalNAc(b1-4)GlcNAc
Outline: (§1)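 Glycan array data came from 3228 arrays in the Consortium for Functional Glycomics database, and only arrays with an available protein sequence were kept. Glycan names were put into IUPAC-condensed notation, and columns mapping to the same glycan were averaged. The binding signal is a within-array Z-score, averaged across arrays of one protein sequence run at different concentrations or buffers and across linkers. A negative Z-score can be read as non-binding.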

[2] = biological target: Glc(a1-6)Glc(a1-6)Glc
Outline: as §1

[3] = biological target: GlcNAc(b1-2)Man(a1-3)[GlcNAc(b1-2)Man(a1-6)]Man(b1-4)GlcNAc(b1-4)[Fuc(a1-6)]GlcNAc
Outline: as §1

[4] = biological target: GlcNAc(b1-2)[GlcNAc(b1-6)]Man(a1-6)[GlcNAc(b1-4)][GlcNAc(b1-2)Man(a1-3)]Man(b1-4)GlcNAc(b1-4)GlcNAc
Outline: as §1

[5] = biological target: GlcNAc(b1-3)Gal(b1-4)GlcNAc(b1-3)Gal(b1-4)GlcNAc(b1-2)Man(a1-3)[GlcNAc(b1-3)Gal(b1-4)GlcNAc(b1-3)Gal(b1-4)GlcNAc(b1-2)Man(a1-6)]Man(b1-4)GlcNAc(b1-4)GlcNAc
Outline: as §1

[6] = biological target: GlcNAc(b1-3)Gal(b1-4)GlcNAc(b1-3)[GlcNAc(b1-3)Gal(b1-4)GlcNAc(b1-3)]GalNAc
Outline: as §1

[7] = biological target: GlcNAc(b1-4)GlcNAc(b1-4)GlcNAc(b1-4)GlcNAc(b1-4)GlcNAc
Outline: as §1

[8] = biological target: Man(a1-3)[Man(a1-6)]Man(a1-6)[Man(a1-2)Man(a1-3)]Man(b1-4)GlcNAc(b1-4)GlcNAc
Outline: as §1

[9] = biological target: Man(b1-4)GlcNAc
Outline: as §1

[10] = biological target: Neu5Ac(a2-3)Gal(b1-3)[Neu5Ac(a2-6)]GlcNAc(b1-3)[Fuc(a1-3)[Gal(b1-4)]GlcNAc(b1-6)]Gal(b1-4)Glc
Outline: as §1

[11] = biological target: Neu5Ac(a2-3)Gal(b1-4)GlcNAc(b1-3)Gal(b1-4)GlcNAc(b1-2)Man(a1-3)[Neu5Ac(a2-3)Gal(b1-4)GlcNAc(b1-3)Gal(b1-4)GlcNAc(b1-2)Man(a1-6)]Man(b1-4)GlcNAc(b1-4)GlcNAc
Outline: as §1

[12] = biological target: Neu5Ac(a2-3)Gal(b1-4)GlcNAc(b1-3)Gal(b1-4)GlcNAc(b1-3)GalNAc
Outline: as §1

[13] = biological target: Neu5Ac(a2-3)Gal(b1-4)GlcNAc6S
Outline: as §1

[14] = biological target: Neu5Ac(a2-3)Gal(b1-4)[Fuc(a1-3)]GlcNAc(b1-3)GalNAc
Outline: as §1

[15] = biological target: Neu5Ac(a2-3)Gal6S(b1-4)[Fuc(a1-3)]GlcNAc
Outline: as §1

[16] = biological target: Neu5Ac(a2-3)[GalNAc(b1-4)]Gal(b1-4)GlcNAc(b1-3)GalNAc
Outline: as §1

[17] = biological target: Neu5Ac(a2-6)Gal(b1-4)GlcNAc
Outline: as §1

[18] = biological target: Neu5Ac(a2-6)Gal(b1-4)GlcNAc(b1-3)Gal(b1-4)GlcNAc(b1-3)Gal(b1-4)GlcNAc(b1-2)Man(a1-3)[Neu5Ac(a2-6)Gal(b1-4)GlcNAc(b1-3)Gal(b1-4)GlcNAc(b1-3)Gal(b1-4)GlcNAc(b1-2)Man(a1-6)]GalNAc
Outline: as §1

[19] = biological target: Neu5Ac(a2-6)GalNAc(b1-4)GlcNAc6S
Outline: as §1

[20] = biological target: Neu5Ac(a2-8)Neu5Ac(a2-3)[GalNAc(b1-4)]Gal(b1-4)Glc
Outline: as §1

[21] = biological target: Neu5Ac(a2-8)Neu5Ac(a2-8)Neu5Ac(a2-3)[Gal(b1-3)GalNAc(b1-4)]Gal(b1-4)Glc
Outline: as §1

[22] = biological target: Neu5Ac(a2-8)Neu5Ac(a2-8)Neu5Ac(a2-3)[GalNAc(b1-4)]Gal(b1-4)Glc
Outline: as §1

[23] = biological target: Neu5Ac(a2-8)Neu5Gc(a2-3)Gal(b1-4)GlcNAc
Outline: as §1

[24] = biological target: Neu5Gc(a2-3)Gal(b1-4)GlcNAc(b1-3)Gal(b1-4)GlcNAc(b1-2)Man(a1-3)[Neu5Gc(a2-3)Gal(b1-4)GlcNAc(b1-3)Gal(b1-4)GlcNAc(b1-2)Man(a1-6)]Man(b1-4)GlcNAc(b1-4)GlcNAc
Outline: as §1

[25] = biological target: Neu5Gc(a2-3)Gal(b1-4)[Fuc(a1-3)]GlcNAc
Outline: as §1

[26] = biological target: Neu5Gc(a2-8)Neu5Gc(a2-6)Gal(b1-4)GlcNAc
Outline: as §1

B1: PX15642A-pgi-501-20-501 (Parabacteroides gingivalis) (protein)
chain: CELDRDPEGKDFQQPYTSFVQTKQNRDGLYALLRNTENPRMHFYQELQSDMYCTTITDGNSLAPFVNWDLGILNDHGRADEDEVSGIAGYYFVYNRLNQQANAFVNNTEAALQNQVYKNSTEIANAKSFLAEGKVLQALAIWRLMDRFSFHESVTEVNSGAKDLGVILLKEYNPGYIGPRATKAQCYDYILSRLSEAIEVLPENRESVLYVSRDYAYALRARIYLALGEYGKAAADAKMVVDKYPLIGAADASEFENIYRSDANNPEIIFRGFASATLGSFTATTLNGAAPAGKDIKYNPSAVPFQWVVDLYENEDFRKSVYIAKVVKKDKGYLVNKFLEDKAYRDVQDKPNLKVGARYFSVAEVYLILVESALQTGDTPTAEKYLKALSKARGAEVSVVNMEALQAERTRELIGEGSRLRDMVRWSIPNNHDAFETQPGLEGFANTTPLKAQAPVGFYAYTWEFPQRDRQTNPQLIKNWPI
B1 was tested, and the “glycan array binding signal (z-score)” value [1] was 5.6, the “glycan array binding signal (z-score)” value [2] was 1.35 and the “glycan array binding signal (z-score)” value [3] was 0.116. For the same binder, the “glycan array binding signal (z-score)” value [4] was -0.076, the “glycan array binding signal (z-score)” value [5] was 2.32 and the “glycan array binding signal (z-score)” value [6] was 0.014. For the same binder, the “glycan array binding signal (z-score)” value [7] was 0, the “glycan array binding signal (z-score)” value [8] was 0.018 and the “glycan array binding signal (z-score)” value [9] was 0.033. The “glycan array binding signal (z-score)” value [10] was -0.808, the “glycan array binding signal (z-score)” value [11] was 0.992 and the “glycan array binding signal (z-score)” value [12] was -0.213. The “glycan array binding signal (z-score)” value [13] was -0.486, the “glycan array binding signal (z-score)” value [14] was 3.38 and the “glycan array binding signal (z-score)” value [15] was -1.24. For the same binder, the “glycan array binding signal (z-score)” value [16] was -1.14, the “glycan array binding signal (z-score)” value [17] was -0.264 and the “glycan array binding signal (z-score)” value [18] was 2.23. The “glycan array binding signal (z-score)” value [19] was 0.286, the “glycan array binding signal (z-score)” value [20] was -0.038 and the “glycan array binding signal (z-score)” value [21] was 1.75. The “glycan array binding signal (z-score)” value [22] was 0.122, the “glycan array binding signal (z-score)” value [23] was 15.5 and the “glycan array binding signal (z-score)” value [24] was 0.077. The “glycan array binding signal (z-score)” value [25] was -0.476 and the “glycan array binding signal (z-score)” value [26] was -0.753.
